Experimental data reported in PubChem BioAssay (NCI).
This is part of a sample that, as a whole, favours compounds with a hit. Of some 79,000 tested, about 15% had one in any assay. Rule as the data show it: active = growth inhibition above about 70%; inactive = the rest.

Key:
[1] = NCI Yeast Anticancer Drug Screen. Data for the rad50 strain (AID 155);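 also: 0% = growth of vehicle-only cultures of the same strain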; details: S. cerevisiae rad50 strain growth inhibition; at 50.0 µM; active compounds read high
Procedure, shortened: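 Compounds were tested on a yeast strain with an engineered DNA damage repair alteration; the reported value is growth inhibition normalised to vehicle treatment.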

[2] = NCI Yeast Anticancer Drug Screen. Data for the mec2-1 strain (AID 157); details: S. cerevisiae mec2-1 strain, at 50.0 µM, active compounds read high
Procedure, shortened: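 Strain: mec2-1 (DNA repair/cell cycle alteration). Compound exposure, then growth measured; inhibition expressed relative to vehicle.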

[3] = NCI Yeast Anticancer Drug Screen. Data for the sgs1 mgt1 strain (AID 161);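 also: 0% = growth of cultures given vehicle only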; details: S. cerevisiae sgs1 mgt1 strain, at 50.0 µM, active compounds read high
Procedure, shortened: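 Inhibition of yeast growth, normalised to vehicle-treated controls, is reported for a strain bearing genetic alterations in DNA damage repair.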

[4] = NCI Yeast Anticancer Drug Screen. Data for the cln2 rad14 strain (AID 165);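 also: 0% = growth equal to vehicle treated cultures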; details: S. cerevisiae cln2 rad14 strain, at 50.0 µM, active compounds read high
Procedure, shortened: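 Compounds are applied to the cln2 rad14 yeast strain, and growth is then compared with that of vehicle-treated cultures to give inhibition.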

[5] = NCI Yeast Anticancer Drug Screen. Data for the bub3 strain (AID 167); details: S. cerevisiae bub3 mutant strain, at 50.0 µM, active compounds read high
Procedure, shortened: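 Growth of a checkpoint-deficient yeast mutant is measured after compound exposure. Values represent inhibition relative to vehicle.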

[6] = NCI Yeast Anticancer Drug Screen. Data for the mlh1 rad18 strain (AID 175); details: S. cerevisiae mlh1 rad18 strain growth inhibition; at 50.0 µM; active compounds read high
Procedure, shortened: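 Read-out is yeast growth inhibition, calculated against vehicle-only controls. The compound was applied to a strain engineered with DNA damage repair alterations.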

Measured: growth inhibition

CC(C)C(CN)(c1ccccc1)c1ccccc1
inactive: [1] -4.4% | [2] -7.75% | [3] -8.85% | [4] -59% | [5] -3.3% | [6] -10.9%

CN(C)CC(CN(C)C)C(=O)C(C)(C)C
inactive: [1] 9.45% | [2] -1.95% | [3] 22.7% | [4] -7.7% | [5] 7.8% | [6] 13.8%

CC(=O)/C=C(\O)c1c(C)[nH]c2ccccc12
inactive: [1] -16% | [2] 9% | [3] -3.95% | [4] -41.4% | [5] -11.9% | [6] -5.95%

CCSCC1OC(n2cnc3c(=S)nc(N)[nH]c32)C(O)C1O (stereo unspecified)
inactive: [1] 15.2% | [2] 10.1% | [3] -0.75% | [4] 16.4% | [5] 11.8% | [6] 21.1%

CC1(C#N)CC/C(=C\c2ccc3c(c2)OCO3)C(=O)C1 (stereo unspecified)
inactive: [1] 0.3% | [2] 16.9% | [3] 4.75% | [4] -1.1% | [5] -6.7% | [6] -4.6%

CC(=O)OC1CCC2(C)C(=CC=C3C4CCC(=O)NC4(C)CCC32)C1 (stereo unspecified)
inactive: [1] 19.5% | [2] 0.25% | [3] 21.4% | [4] 11.1% | [5] -3.6% | [6] 2.35%

CCCCCC(=O)C#Cc1ccccc1
inactive: [1] 24.1% | [2] 11.1% | [3] 11.7% | [4] -7.25% | [5] -4.9% | [6] 20.4%

Nc1cc(Cl)cc2[nH]c(=O)c3cc(Cl)ccc3c12
inactive: [1] 39.8% | [2] 7.25% | [3] 13.6% | [4] 5.35% | [5] 17.2% | [6] 38%

CC(=O)C1=CCC2c3[nH]c4ccccc4c3CCN2C1 (stereo unspecified)
inactive: [1] 17.6% | [2] 4.1% | [3] 20.3% | [4] 25.7% | [5] 1.5% | [6] 18.9%

CCOC(=O)C(=CNc1cc(C(F)(F)F)ccc1N1CCOCC1)C(=O)OCC
inactive: [1] -1.4% | [2] -15.2% | [3] -9.5% | [4] 18.6% | [5] 2.25% | [6] -0.1%

Cc1onc(-c2ccc(-c3noc(C)c3C(=O)O)cc2)c1C(=O)O
inactive: [1] -1.9% | [2] -7.75% | [3] -3.25% | [4] -5.4% | [5] -10.4% | [6] 11.4%

CCCC(CCC)C(=O)[O-].CCCC(CCC)C(=O)[O-].CCCC(CCC)C(=O)[O-].CCCC(CCC)C(=O)[O-].[Cu+2].[Cu+2]
inactive: [1] 1.4% | [2] 13.4% | [3] -2.8% | [4] 19.9% | [5] 20% | [6] 14.2%

CCc1cc2c(c3c1CCCC3=O)CC1(Cc3ccc(C(=O)OC)cc3C1)C2 (stereo unspecified)
inactive: [1] -8.05% | [2] -28.9% | [3] -7.6% | [4] -20.6% | [5] -8.95% | [6] -39.7%

c1cc[n+](CC[n+]2ccccn2)nc1
inactive: [1] 11.7% | [2] 22% | [3] 7.65% | [4] 16.4% | [5] 45.6% | [6] 46.1%

Nc1ccc(-c2nc3ccccc3[nH]2)cc1
inactive: [1] -2.55% | [2] 17.8% | [3] 3.1% | [4] 9% | [5] 18.9% | [6] -0.8%

COC(=O)/C(C#N)=C1\CCC(OC)N1 (stereo unspecified)
inactive: [1] -4.25% | [2] 6.95% | [3] -21.2% | [4] 3.7% | [5] -13.1% | [6] -24.9%

O=C(OCc1ccc(Cl)cc1Cl)OCc1ccc(Cl)cc1Cl
inactive: [1] 7.55% | [2] -0.9% | [3] -3.7% | [4] -31.7% | [5] 19.2% | [6] 37.4%

Cc1ccc(C(=O)O)c(O)c1
inactive: [1] 11.7% | [2] -1.7% | [3] -14.8% | [4] -13.9% | [5] -26% | [6] -2.5%

COc1cc(/C=N/NC2=NCCCN2)ccc1O
inactive: [1] 28.7% | [2] 13.2% | [3] 7.75% | [4] -16.2% | [5] 0.7% | [6] 17.4%

Cn1c2c(cc(-c3ccccc3)c1=O)COc1ccccc1-2
inactive: [1] 31.1% | [2] -13.9% | [3] 26.2% | [4] 2.45% | [5] 23.7% | [6] 24.1%

C/C=C/C1OCC(C)(C)CO1
inactive: [1] -0.8% | [2] 22.9% | [3] -12.9% | [4] -46.8% | [5] -24.7% | [6] -1.5%

CN1C(=O)CC(c2ccc(Cl)cc2)C1=O (stereo unspecified)
inactive: [1] 21.4% | [2] 21.4% | [3] -0.65% | [4] 2.5% | [5] -3.75% | [6] 2.65%

Cc1ccc(S(=O)(=O)N/N=C/c2ccsc2)cc1
inactive: [1] 20.6% | [2] 13.3% | [3] 27.9% | [4] 18.8% | [5] 23% | [6] 33%

Cc1ccc(N2C(=O)CSC2=S)cc1F
inactive: [1] 1.55% | [2] 6.55% | [3] 47.4% | [4] 8.15% | [5] 5.6% | [6] 10.7%

CSc1nc2c(c(=O)n1C)N=C(c1ccc(Cl)cc1)CC(c1ccccc1)N2 (stereo unspecified)
inactive: [1] 16% | [2] 3.25% | [3] -5.6% | [4] 11.4% | [5] -11.6% | [6] 15.8%

Cc1nc(C)c(N2CCN(S(N)(=O)=O)CC2)c(=O)[nH]1
inactive: [1] -70.3% | [2] -26.9% | [3] -30.8% | [4] 6.6% | [5] 3.4% | [6] -21.8%

CCCCCCCN1C(=O)C(O)(c2ccc(C3(O)C(=O)N(CCCCCCC)c4ccccc43)s2)c2ccccc21 (stereo unspecified)
inactive: [1] 9.35% | [2] 10.9% | [3] 4.9% | [4] 10.2% | [5] 9.7% | [6] 14.6%

O=c1[nH]cc(CNc2ccccc2)c(=O)[nH]1
inactive: [1] -5.5% | [2] 4.75% | [3] -9.45% | [4] -27.8% | [5] -18.2% | [6] 8.5%

CN(C)/C=N/NC(=O)C(O)c1ccccc1 (stereo unspecified)
inactive: [1] 10.3% | [2] 2.2% | [3] 4.45% | [4] 18.2% | [5] 34.4% | [6] -19.6%

O=C(O)CC1CCCc2ccccc2C1CC(=O)O (stereo unspecified)
inactive: [1] 5.25% | [2] -4.3% | [3] 10.4% | [4] 8.8% | [5] 6.85% | [6] 7.4%

CCc1nc(Nc2cccc(Cl)c2)c2cnn(-c3ccccc3)c2n1
inactive: [1] -11.2% | [2] -8.35% | [3] -4.35% | [4] -48.4% | [5] 14.7% | [6] -6.85%

Cc1nc2c(Cl)cc(Cl)cc2c(Cl)c1CCCl
inactive: [1] 29.9% | [2] 30.2% | [3] 49.5% | [4] 18.9% | [5] 39.6% | [6] 45.6%

COC(=O)Nc1ccc(NC(=O)c2cscn2)c(NC(=O)OC)n1
inactive: [1] 1.55% | [2] 2.7% | [3] -2.3% | [4] -4.05% | [5] 5.75% | [6] -3.45%

c1csc(C2N3CCN(CC3)C(c3cccs3)N3CCN2CC3)c1 (stereo unspecified)
inactive: [1] -1.6% | [2] -16.7% | [3] 23.8% | [4] 10.1% | [5] -5.25% | [6] 3.1%

CNCC(C(=O)C(CNC)c1ccccc1)c1ccccc1 (stereo unspecified)
inactive: [1] -1.15% | [2] -6.45% | [3] 11.4% | [4] 7.6% | [5] 4% | [6] 21.9%

Nc1nc2scnc2c(=O)[nH]1
inactive: [1] 7.1% | [2] -4.35% | [3] -3.25% | [4] -7.95% | [5] -8.5% | [6] 8.35%

CCOC(=O)c1ccc(NC(=O)c2cccc(Cl)c2)cc1
inactive: [1] 0.1% | [2] -6.85% | [3] -4.25% | [4] -5.45% | [5] 9.5% | [6] 1.25%

Cc1ccc(S(=O)(=O)OC(F)(F)C(F)(F)F)cc1
inactive: [1] 7.8% | [2] 5.05% | [3] 7.95% | [4] -8.15% | [5] -4.05% | [6] 5.5%

O=C1c2ccccc2C(=O)N1CC(F)(F)F
inactive: [1] -11.9% | [2] -4.75% | [3] -9.5% | [4] 8.25% | [5] 5.6% | [6] -12.3%

CCOC(=O)c1[nH]c(CC(=O)O)c(C(=O)O)c1C
inactive: [1] 15.7% | [2] 26.4% | [3] 24.4% | [4] 0.4% | [5] 16.4% | [6] 15.2%

COc1cccc2c1OC(=O)C(S(=O)(=O)c1ccccc1)C2 (stereo unspecified)
inactive: [1] -7.8% | [2] -3.95% | [3] 5.5% | [4] -37.5% | [5] -7.25% | [6] -3.65%
